A selection: hits, their analogues and other compounds. The true share with any hit is near 2.4%.
POLB inh – qHTS Assay for Inhibitors of DNA Polymerase Beta | P06746 | Pol beta primer extension/strand displacement, fluorescence kinetic | 340,000 tested, 1.3% active | Potency, µM (titrated, usually from 114 µM), usual class: inhibitors | AID 485314, 2010
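Reaction started by 50 nM substrate onto compound-treated Pol beta (10 nM, 15 min preincubation, room temperature); plates read at 0 min and 10 min. Normalized concentration-effect data fitted by four-parameter Hill equation.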
TDP1 inh – qHTS Assay for Inhibitors of Tyrosyl-DNA Phosphodiesterase (TDP1); Tyrosyl-DNA phosphodiesterase 1 (Homo sapiens), Q9NUW8; recombinant TDP1, AlphaScreen DNA substrate cleavage; Potency, µM (highest dose often 130 µM), actives largely listed as inhibitors; 350,000 tested, 0.28% active; AID 485290, 2010; also: nearly all actives have a fitted effect of over 40% in size
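E. coli-derived human Tdp1, 1 nM final. Cpd preinc 15 min RT; substrate 15 nM final, 5 min RT; AS bead mix 10 ug/ml final, 10 min RT. Signal loss = tyrosine-FITC cleavage. No-enzyme wells = max signal.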
POLH inh – qHTS for Inhibitors of Polymerase Eta. Potency, µM (doses to about 114 µM), hits mostly inhibitors. recombinant Pol eta, fluorescent DNA replication assay. DNA polymerase eta (Homo sapiens), Q9Y253. 390,000 tested, 1.2% active
Target sequence (Q9Y253 whole entry, looked up): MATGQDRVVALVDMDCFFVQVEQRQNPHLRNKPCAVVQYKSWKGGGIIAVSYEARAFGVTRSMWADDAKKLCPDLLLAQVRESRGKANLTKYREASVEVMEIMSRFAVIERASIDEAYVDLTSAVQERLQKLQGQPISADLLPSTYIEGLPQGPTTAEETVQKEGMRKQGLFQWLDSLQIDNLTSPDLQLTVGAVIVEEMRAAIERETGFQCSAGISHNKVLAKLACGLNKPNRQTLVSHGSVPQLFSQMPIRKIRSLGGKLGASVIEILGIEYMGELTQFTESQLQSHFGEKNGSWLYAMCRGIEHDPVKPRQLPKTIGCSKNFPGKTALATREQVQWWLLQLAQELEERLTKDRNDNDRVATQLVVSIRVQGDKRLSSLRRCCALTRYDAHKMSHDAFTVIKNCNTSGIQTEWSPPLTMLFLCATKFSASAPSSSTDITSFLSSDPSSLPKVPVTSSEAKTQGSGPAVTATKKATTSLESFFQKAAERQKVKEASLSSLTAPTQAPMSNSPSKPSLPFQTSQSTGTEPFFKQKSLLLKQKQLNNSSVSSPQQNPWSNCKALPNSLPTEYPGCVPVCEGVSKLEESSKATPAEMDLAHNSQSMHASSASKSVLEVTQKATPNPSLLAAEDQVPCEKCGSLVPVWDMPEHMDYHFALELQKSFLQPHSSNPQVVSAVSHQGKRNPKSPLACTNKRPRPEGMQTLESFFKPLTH
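Fluorescent replication assay: 50 nM final substrate added after a 15 min room-temperature compound preincubation with 10 nM enzyme. Signal taken at 0 min and again at 10 min.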
POLK inh – qHTS for Inhibitors of Polymerase Kappa | DNA polymerase kappa (Homo sapiens), Q9UBT6 | purified Pol kappa, fluorescent DNA synthesis assay, 10 min | Potency, µM (doses to about 107 µM), actives largely listed as inhibitors | 400,000 tested, 0.53% active | AID 588579, 2011
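Activity was followed as the change in fluorescence between reads at 0 and 10 min after starting the reaction with 50 nM substrate. Beforehand, 10 nM polymerase had been preincubated with compound for 15 min at room temperature.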
FEN1 inh – qHTS Assay for the Inhibitors of Human Flap endonuclease 1 (FEN1); P39748; Recombinant FEN1 flap cleavage, fluorescence, 15 min; Potency, µM (doses to about 114 µM), usual class: inhibitors; 390,000 tested, 0.35% active; also: nearly all actives have a fitted effect of over 65% in size
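Enzyme 10 nM, 15 min RT preincubation with compound; start with substrate 50 nM final; reads at 0 and 15 min; qHTS titration, four-parameter Hill fit.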
POLI inh – qHTS for Inhibitors of Polymerase Iota | Pol iota fluorescent replication assay, 10 min | DNA polymerase iota (Homo sapiens), Q9UNA4 | AID 588590, 2011 | 390,000 tested, 1% active | Potency, µM (highest dose often 115 µM), hits mostly inhibitors
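Pol iota at 10 nM preincubated 15 min with compounds at room temperature; reaction started with fluorescent substrate, 50 nM final. Fluorescence read kinetically at 0 and 10 min; buffer-only wells as negative control.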
Hits are given with their value; - = inactive; ? = inconclusive; . = not tested or not shown; ! = not active in a repeat; [ ] = another dose, or the depositor's remark. Calls follow the shape of the dose curve; as a rule, active = well fitted curve in the direction sought with a large enough effect; inconclusive = small, poorly fitted or top-dose-only effect, or another doubt; inactive = no such curve, though single readings can be large; an effect the other way counts as inactive or inconclusive.

SMILES	POLB inh	TDP1 inh	POLH inh	POLK inh	FEN1 inh	POLI inh
CC1=C(SCc2ccccc2)C(=O)c2ccccc2C1=O	.	.	31.6µM	-	?	3.16µM
Cc1oc2c(O)c(O)ccc2c(=O)c1-c1cnn(-c2ccccc2)c1	-	-	?	39.8µM	-	?
COc1ccc(-c2cc3ccc(O)cc3oc2=O)cc1OC	-	79µM	-	-	-	-
COc1ccc(C(=O)CSc2ccc(-c3ccco3)nn2)cc1	14µM	-	?	-	-	?
COc1ccccc1CNC(=O)/C=C/c1ccc(Br)o1	8.9µM	-	-	-	-	?
Cc1ccc(NC(=O)CSc2nnc(-c3ccco3)o2)cc1	-	-	-	-	-	-
COc1ccccc1N1CCN(c2ncnc3c2cnn3-c2cccc(Cl)c2)CC1	-	-	-	-	-	-
COc1cc2cc(CN(Cc3nnnn3Cc3ccco3)C3CCCCC3)c(=O)[nH]c2cc1OC	44.7µM	.	?	?	-	?
Cc1ccn2c(=O)nc(SCC(=O)NCc3ccccc3)nc2c1	.	.	22µM	-	-	45µM
CC(=O)N1CCc2cc(S(=O)(=O)Nc3ccc(C)c(C)c3)ccc21	.	-	.	.	.	.
COCc1cc(C)nc(N/N=C/c2ccc(-c3ccc(C(=O)O)c(Cl)c3)o2)c1C#N	22.4µM	28.2µM	.	.	.	.
O=C1CCCC2=C1C1(CCCC1)N=C(Nc1nc3cc(Br)ccc3o1)N2	.	-	.	.	.	.
O=C(O)c1cccc(N2C(=O)c3ccc(C(=O)c4cccc([N+](=O)[O-])c4)cc3C2=O)c1	-	.	56µM	-	-	-
O=C(Nc1ncnc2sc3c(c12)CCCC3)c1ccncc1	-	-	-	-	-	-
CSc1ccc(/C=N/NC(=O)c2ccc(-n3cnnn3)cc2)cc1	.	-	-	-	-	-
Cc1cccc(NC(=O)CN2C(=O)N/C(=C/c3ccc(C)o3)C2=O)c1	-	-	-	-	-	?
O=C(c1cc2nc(C3CC3)cc(C(F)F)n2n1)N1CCOCC1	50µM	-	13µM	79µM	-	?
Cc1cc(=O)n(C2CCS(=O)(=O)C2)[nH]1 (stereo not given)	-	-	-	-	-	4.47µM
Cc1ccc(-c2nc(SCCOc3ccccc3C)n3[nH]c(=O)cc3n2)cc1	-	-	-	-	-	-
COc1ccc(CCn2c(=S)[nH]c(=O)c3cccnc32)cc1OC	.	.	.	-	-	-
CC(C)(C)N=Cc1c(O)ccc2oc3c(c12)CCCC3	-	.	40µM	-	-	?
Cc1nn(CC(=O)N(C)Cc2ccc(F)cc2)c(C)c1[N+](=O)[O-]	0.178µM	-	-	-	-	-
Cc1cc(N2CCN(c3cccc(C)c3C)CC2)n2cnnc2n1	0.16µM	-	-	-	-	?
CCS(=O)(=O)N1Cc2ccccc2CC1C(=O)N1CCN(c2ccccc2)CC1 (stereo not given)	35.5µM	.	15.8µM	?	-	?
O=C(O)CCC(=O)N1N=C(c2ccco2)CC1c1ccco1 (stereo not given)	-	.	?	?	-	50µM
SMILES	POLB inh	TDP1 inh	POLH inh	POLK inh	FEN1 inh	POLI inh
C#CCN1C(=O)S/C(=C\c2cc3c(cc2OC)OCO3)C1=O	-	-	-	-	-	-
COc1ccc(C(=O)N/N=C/c2ccccc2C(=O)O)cc1OC	-	-	-	-	-	-
CCc1nnc(N/N=C/c2ccc(-c3ccc([N+](=O)[O-])cc3)o2)n1N	-	-	-	-	-	32µM
CCSC[C@H](NC(=O)[C@H](C)NC(=O)[C@@H](N)Cc1ccc(O)cc1)C(=O)N[C@@H](CC(=O)O)C(=O)N[C@H](C(=O)N[C@@H](C)C(=O)N[C@H](C(=O)N[C@@H](CSCC)C(=O)N[C@H](C(=O)N[C@H](C(=O)N[C@@H](Cc1cnc[nH]1)C(=O)N[C@@H](CCCNC(=N)N)C(=O)N[C@@H](CC(C)C)C(=O)N[C@@H](C)C(=O)NCC(=O)N[C@@H](CC(C)C)C(=O)N[C@@H](CC(C)C)C(=O)N[C@@H](CO)C(=O)N[C@@H](CCCNC(=N)N)C(=O)N[C@@H](CO)C(=O)NCC(=O)NCC(=O)N[C@H](C(=O)N[C@H](C(=O)N[C@@H](CCCCN)C(=O)N[C@@H](CC(N)=O)C(=O)N[C@@H](CC(N)=O)C(=O)N[C@@H](Cc1ccccc1)C(=O)N[C@H](C(=O)N1CCC[C@H]1C(=O)N[C@H](C(=O)N[C@@H](CC(N)=O)C(=O)N[C@H](C(=O)NCC(=O)N[C@@H](CO)C(=O)N[C@@H](CCCCN)C(=O)N[C@@H](C)C(=O)N[C@@H](Cc1ccccc1)C(N)=O)C(C)C)[C@@H](C)O)C(C)C)C(C)C)C(C)C)[C@@H](C)O)C(C)C)[C@@H](C)O)[C@@H](C)O	.	-	.	-	.	.
O=C(CSc1nc2c(cnn2-c2ccc(F)cc2)c(=O)[nH]1)Nc1ccccc1C(F)(F)F	7.94µM	?	-	-	-	?
O=[N+]([O-])c1ccc(Nc2nc(NCCN3CCOCC3)nc(Nc3ccc(Cl)cc3)n2)cc1	.	.	.	-	-	-
NC(=O)N(CCC(=O)O)c1ccccc1	20µM	-	?	-	-	-
COc1ccc(CN(C)CC(=O)Nc2sc3c(c2C#N)CCC3)c(OC)c1	20µM	-	-	-	-	-
O=C(NCCCN1CCCCCC1)c1cc2c(=O)oc3ccccc3c2s1	-	-	-	-	70.8µM	50.1µM
COc1ccccc1/C=C/c1nc2ccccc2o1	.	.	.	-	-	-
O=C(NCCc1ccc(F)cc1)c1ccc(Cl)c(S(=O)(=O)N2CCOCC2)c1	.	.	45µM	-	-	?
CC(N)(C(=O)O)c1ccc(S(=O)(=O)O)cc1 (stereo not given)	.	-	.	-[19.4 µM]	.	.
O=C(NCC(c1ccco1)N1CCCCC1)c1cc2c(s1)CCCC2 (stereo not given)	.	-	-	-	-	?
Cc1ccc2c(CC(=O)Nc3sccc3C(N)=O)coc2c1	-	-	?	-	?	79µM
CC1CCc2c(sc(NC(=O)c3cccn3C)c2C(N)=O)C1 (stereo not given)	.	-	31.6µM	-	-	?
CCn1c2ccccc2c2cc(/C=N/NC(=O)c3ccncc3)ccc21	16µM	-	?	-	?	-
CN(C)c1ccc(/C=C(\C#N)C(=O)NCc2ccco2)cc1	56µM	-	.	.	.	.
Cn1nc([N+](=O)[O-])nc1S(C)(=O)=O	89µM	-	-	?	-	?
Cc1cc(C)c2oc(-c3ccc(C)c(NC(=S)NC(=O)/C=C/c4ccco4)c3)nc2c1	20µM	-	?	-	-	-
